# Source: PubChem BioAssay AID504558 (Broad Institute, 2011)
# Among all 350,000 compounds or so, about 2,400 (0.69%) were called active. The sample holds actives, similar compounds and a random draw of the others, so the mix is not that of the screen. No stated cut-off is given here; in the data, active means inhibition above about 41%; inconclusive means no clear call, values can overlap the other calls; inactive means below that.
# Test: EBV LMP1-driven NF-kappaB luciferase reporter inhibitors, primary screen, cell-based, luminescence, single point (AID 504558);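 further: 0% = neutral control wells and 100% = reference inhibitor control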
# Conditions: LMP1-induced NF-kappaB luciferase reporter cells, at 12.5 µM, stronger effect = higher value
row,Structure (SMILES),inhibition
1,CNC(=O)C[C@H]1C(=O)N(c2ccc(OC)cc2)C[C@@H]1Cc1ccccc1,-2.06% (inactive)
2,Cc1cccn2c(=O)c3cc(C(=O)NC4CCCCC4)sc3nc12,-2.71% (inactive)
3,O=C(Cc1ccc([N+](=O)[O-])cc1)NCCS(=O)(=O)N1CCN(c2ccccc2)CC1,-3.09% (inactive)
4,O=C(NN=Cc1ccc2c(c1)CCC2)c1ccccc1O,-10.8% (inactive)
5,CCNC(=S)N1CCN(c2ncccn2)CC1,-18.8% (inactive)
6,COCCCn1c(C(=O)NC2CCCCC2)cc2c(=O)n3cccc(C)c3nc21,1.22% (inactive)
7,CCC(C)NC(=O)C1c2ccccc2C(=O)N1Cc1ccccc1 (stereo not drawn),30.9% (inactive)
8,CC(=O)c1ccccc1NC(=O)COC(=O)C1COc2ccccc2O1 (stereo not drawn),-0.0295% (inactive)
9,O=C(O)CCC(=O)N(Cc1ccccc1)Cc1ccccc1,-12% (inactive)
10,CCN1CCCC1CNC(=O)c1ccc2c(c1)NC(=O)/C(=C\c1ccccc1F)S2 (stereo not drawn),-8.19% (inactive)
11,C[C@H]1CN([C@@H](C)CO)C(=O)CCCn2nncc2CO[C@@H]1CN(C)S(=O)(=O)c1cccc(C#N)c1,2.8% (inactive)
12,Cc1ccc(S(=O)(=O)N(CCc2ccccc2)c2ccc3c(c2)C2CC3CCN2C(=O)OCc2ccccc2)cc1 (stereo not drawn),-3.7% (inactive)
13,O=C(COC(=O)c1cccc(Cl)c1Cl)NC1CCCCCC1,-5.21% (inactive)
14,N#Cc1ccc(OCC(=O)Nc2nc(-c3ccccn3)cs2)cc1,23.6% (inactive)
15,C[C@@H]1CN([C@H](C)CO)S(=O)(=O)c2ccc(C#C[C@@H](C)O)cc2O[C@@H]1CN(C)Cc1ccc(-c2ccccc2)cc1,-5.47% (inactive)
16,CC(=O)N1CCCc2cc(S(=O)(=O)N3CCCC(C(=O)N4CCN(c5cccc(Cl)c5)CC4)C3)ccc21 (stereo not drawn),42.1% (active)
17,COc1ccc(-c2c(C#N)cnc(C)c2C)c(O)c1OC,-4.81% (inactive)
18,CCN(CC)c1ccc(/C=N/NC(=O)c2cnccn2)c(O)c1,66.9% (active)
19,O=C(O)C1=C(C(=O)O)C2CCC1C2,-22.4% (inactive)
20,CN(C)C(CNC(=O)c1cccc(S(=O)(=O)N2CCc3ccccc3C2)c1)c1ccccc1 (stereo not drawn),-16.9% (inactive)
21,CCOc1cc(/C=C(/C#N)c2ccc(Cl)cc2)cc(Cl)c1OCC(=O)O,43.8% (active)

row,Structure (SMILES),inhibition
1,C[C@H]1CN([C@@H](C)CO)C(=O)CCCn2cc(nn2)CO[C@@H]1CN(C)S(=O)(=O)c1ccc(-c2ccccc2)cc1,1.8% (inactive)
2,CCOc1cccc(/C=C/c2ccc3ccccc3n2)c1OC(C)=O,17.6% (inactive)
3,O=C(CCN1CCN(C/C=C/c2ccccc2)CC1)Nc1ccccc1Cl,5.35% (inactive)
4,Cc1ccccc1C(=O)NC(=S)Nc1ccc(N2CCN(C(=O)c3ccccc3)CC2)cc1,43.1% (active)
5,O=C(OCc1cn([C@@H]2C[C@H](c3ccc(Cl)cc3)N(Cc3cccs3)C[C@H]2O)nn1)c1ccccc1,3.08% (inactive)
6,O=C(NCC(F)(F)F)c1ccc(S(=O)(=O)NCCc2ccc3c(c2)OCCO3)cc1,0.519% (inactive)
7,C[C@H]1CN([C@@H](C)CO)C(=O)CCCn2cc(nn2)CO[C@@H]1CN(C)C(=O)Nc1ccccc1,-0.0595% (inactive)
8,CCCc1cc(=O)oc2c(C)c(O)c(CN3CCCCC3)cc12,5.86% (inactive)
9,Cc1ccccc1C(=O)N1CCN(c2ccc(NC(=O)c3cccs3)cc2)CC1,49.3% (active)
10,CCc1nnc(NC(=O)c2cc(S(=O)(=O)N3CCCCC3)ccc2C)s1,2.74% (inactive)
11,NC(CSC(c1ccccc1)(c1ccccc1)c1ccc(-c2ccccc2)cc1)C(=O)O (stereo not drawn),-1.87% (inactive)
12,COc1ccccc1C(=O)NC(=S)Nc1ccc(N2CCOCC2)cc1,2.08% (inactive)
13,COc1ccccc1C(=O)Nc1cccc(C(=O)N2CCOCC2)c1,-6.8% (inactive)
14,CN1OC[C@@H]2CN[C@H](c3ccc(-c4ccccc4)cc3)C[C@@H]21,-14.4% (inactive)
15,Cc1ccsc1C(=O)OCC(=O)Nc1cccc(F)c1,-4.47% (inactive)
16,COc1ccc(/C=C/c2noc(-c3ccccc3OC(C)=O)n2)cc1,9.61% (inactive)
17,C[C@H]1CN([C@@H](C)CO)C(=O)CCCn2nncc2CO[C@@H]1CN(C)Cc1ccc(Oc2ccccc2)cc1,8.56% (inactive)
18,COc1ccc(CN2C[C@H]3CON(C)[C@H]3C[C@H]2c2ccc(-c3cccc(F)c3)cc2)cc1,6.65% (inactive)
19,COc1ccc(C2=Nc3cc(C)ccc3OC2)cc1,91.3% (active)
20,O=C(OCc1ccccc1)N1CCC2CC1c1ccc(-c3ccc4c(c3)OCO4)cc12 (stereo not drawn),-5.51% (inactive)
21,COc1ccc(-c2cc(C(=O)N3CCN(Cc4ccc5c(c4)OCO5)CC3)on2)cc1OC,60.2% (active)

row,Structure (SMILES),inhibition
1,COc1ccc(C(=O)OCC(=O)Nc2cc(C)on2)cc1F,-6.31% (inactive)
2,Cc1cc(=O)cc(C)[nH]1,-6.47% (inactive)
3,CCN(CC)CCN(C(=O)c1ccc2c(c1)CCCC2)c1nc2c(OC)cccc2s1,9.68% (inactive)
4,CCCCCOC(=O)c1ccc(N2C(=O)C3C4C=CC(C4)C3C2=O)cc1 (stereo not drawn),0.71% (inactive)
5,O=C(c1cc2cc(Br)cc(Br)c2oc1=O)N1CCOCC1,83.6% (active)
6,Cc1cc2ccccc2n1CCNC(=O)COc1ccc2ccccc2c1,52.5% (active)
7,CC(/C=N/NC(=O)c1cc(-c2ccc3ccccc3c2)n[nH]1)=C\c1ccco1,-39.1% (inactive)
8,COc1ccc(-c2cc3ncccc3cn2)cc1,-15.8% (inactive)
9,C[C@H]1CN([C@@H](C)CO)C(=O)CCCn2cc(nn2)CO[C@@H]1CN(C)S(=O)(=O)c1ccccc1C#N,6.79% (inactive)
10,O=C(c1cccs1)N1CCN(Cc2ccc3c(c2)OCO3)CC1,2.81% (inactive)
11,CCc1nnc(NC(=O)c2ccco2)s1,-0.797% (inactive)
12,Cc1sc2nc(-c3ccccc3F)oc(=O)c2c1C,1.32% (inactive)
13,C=CCn1c(C)cc(C2=NNC(=NCC)SC2)c1C,86.2% (active)
14,COc1cc2ccccc2cc1C(=O)Nc1ccccc1C,-76.9% (inactive)
15,CNC(=O)C[C@H]1C(=O)N(Cc2ccccc2)C[C@@H]1CSC,-2.82% (inactive)
16,COc1ccc(Nc2ncnc3ccc(Br)cc23)c(OC)c1,69.1% (active)
17,O=C(c1cc(-c2ccc(O)cc2)on1)N1CCCc2ccccc21,83.9% (active)
18,CCOC(=O)c1[nH]c2ccccc2c1N=C(C)N(CC)CC,0.352% (inactive)
19,COc1ccc(CCN=C2SCC(=O)N2Cc2ccccc2)cc1OC,6.74% (inactive)
20,CC1(c2cccc(N)c2)OCCO1,-20.7% (inactive)
21,CCOc1cc2ccccc2cc1C(=O)Nc1ccccn1,-13.7% (inactive)

row,Structure (SMILES),inhibition
1,COc1ccc(CCNC(=O)C2CCCN2C(=O)Nc2ccccc2)cc1OC (stereo not drawn),-0.848% (inactive)
2,COc1cc(C=NNC(=O)c2cccnc2)ccc1OC(=O)c1ccccc1F,5.47% (inactive)
3,CCCCCC(=O)N1C[C@H](O)[C@@H](n2cc(COC(=O)c3ccccc3)nn2)C[C@@H]1c1ccc(C)cc1,-2.09% (inactive)
4,Cc1cccc(C)c1NC(=S)N1CCCCCC1,23.1% (inactive)
5,COc1ccc(NS(=O)(=O)c2ccc(NC(=S)NC(=O)/C=C/c3ccc(C)cc3)cc2)nn1,-1.1% (inactive)
6,Cc1ccc(-c2cc(C(=O)NCc3cn(C)nc3C)c3cc(Br)ccc3n2)cc1,-3.18% (inactive)
7,Nc1ccc(S(=O)(=O)NC(=O)c2ccccc2)cc1,5.43% (inactive)
8,C=C(C)C(=O)O[C@H]1C/C(C)=C\C(=O)/C=C(\C)[C@H](O)[C@@H]2OC(=O)C(=C)[C@@H]21,88.8% (active)
9,C[C@@H]1CN([C@@H](C)CO)C(=O)c2c(c3ccccc3n2C)-c2ccccc2CO[C@H]1CN(C)C(=O)C1CC1,-4.84% (inactive)
10,CCN(CC)C(=O)C(C)N1c2cccc3cccc(c23)S1(=O)=O (stereo not drawn),11.1% (inactive)
11,CCOC(=O)c1c(NC(=O)COC(=O)c2ccc(S(=O)(=O)C(F)F)cc2)sc(C(=O)N(C)C)c1C,1.83% (inactive)
12,C[C@H]1CN([C@@H](C)CO)C(=O)CCCn2cc(nn2)CO[C@@H]1CN(C)S(=O)(=O)c1cccs1,5.02% (inactive)
13,c1ccc(C(=NNc2nc3ccccc3s2)c2ccccn2)cc1,79.1% (active)
14,C[C@H]1CN([C@@H](C)CO)C(=O)CCCn2cc(nn2)CO[C@@H]1CN(C)S(=O)(=O)c1ccc(-n2cccn2)cc1,4.52% (inactive)
15,COc1ccccc1NC(=O)c1ccc2nc(N3C(=O)CCC3=O)sc2c1,-13.5% (inactive)
16,Cc1ccccc1NC(=O)Cc1nc(COC(=O)C(C)(C)Oc2ccc(Cl)cc2)cs1,-2.11% (inactive)
17,Cc1cc(N/N=C\c2ccc(Br)cc2)nc(-n2nc(C)cc2C)n1,47.1% (active)
18,CN(C)/C=C1\C=C(c2ccccc2)OC1=O,-8.13% (inactive)
19,CCC(C)NC(=O)CCCc1ccccc1 (stereo not drawn),-18% (inactive)
20,CC(C)CC1C(=O)N(Cc2cn(CC3CCCCC3)nn2)CCS(=O)(=O)N1Cc1ccc(-c2ccc(Cl)cc2)cc1 (stereo not drawn),5.31% (inactive)
